Data from article PMC4336329 (PLoS ONE, 2015).
Among all 310,000 compounds or so, about 14,000 (4.5%) showed an effect of 50% or more. The effect is printed as a negative number. Only a selection was taken, and strong results are over-represented in it overall.

Each molecule was assayed against human ether-à-go-go-related gene (hERG) potassium channel (human, UniProt Q12809) (assay: primary screen, population patch clamp on CHO cells stably expressing hERG; higher = less effect of the substance).
Chain of human ether-à-go-go-related gene (hERG) potassium channel (Q12809 whole entry, looked up): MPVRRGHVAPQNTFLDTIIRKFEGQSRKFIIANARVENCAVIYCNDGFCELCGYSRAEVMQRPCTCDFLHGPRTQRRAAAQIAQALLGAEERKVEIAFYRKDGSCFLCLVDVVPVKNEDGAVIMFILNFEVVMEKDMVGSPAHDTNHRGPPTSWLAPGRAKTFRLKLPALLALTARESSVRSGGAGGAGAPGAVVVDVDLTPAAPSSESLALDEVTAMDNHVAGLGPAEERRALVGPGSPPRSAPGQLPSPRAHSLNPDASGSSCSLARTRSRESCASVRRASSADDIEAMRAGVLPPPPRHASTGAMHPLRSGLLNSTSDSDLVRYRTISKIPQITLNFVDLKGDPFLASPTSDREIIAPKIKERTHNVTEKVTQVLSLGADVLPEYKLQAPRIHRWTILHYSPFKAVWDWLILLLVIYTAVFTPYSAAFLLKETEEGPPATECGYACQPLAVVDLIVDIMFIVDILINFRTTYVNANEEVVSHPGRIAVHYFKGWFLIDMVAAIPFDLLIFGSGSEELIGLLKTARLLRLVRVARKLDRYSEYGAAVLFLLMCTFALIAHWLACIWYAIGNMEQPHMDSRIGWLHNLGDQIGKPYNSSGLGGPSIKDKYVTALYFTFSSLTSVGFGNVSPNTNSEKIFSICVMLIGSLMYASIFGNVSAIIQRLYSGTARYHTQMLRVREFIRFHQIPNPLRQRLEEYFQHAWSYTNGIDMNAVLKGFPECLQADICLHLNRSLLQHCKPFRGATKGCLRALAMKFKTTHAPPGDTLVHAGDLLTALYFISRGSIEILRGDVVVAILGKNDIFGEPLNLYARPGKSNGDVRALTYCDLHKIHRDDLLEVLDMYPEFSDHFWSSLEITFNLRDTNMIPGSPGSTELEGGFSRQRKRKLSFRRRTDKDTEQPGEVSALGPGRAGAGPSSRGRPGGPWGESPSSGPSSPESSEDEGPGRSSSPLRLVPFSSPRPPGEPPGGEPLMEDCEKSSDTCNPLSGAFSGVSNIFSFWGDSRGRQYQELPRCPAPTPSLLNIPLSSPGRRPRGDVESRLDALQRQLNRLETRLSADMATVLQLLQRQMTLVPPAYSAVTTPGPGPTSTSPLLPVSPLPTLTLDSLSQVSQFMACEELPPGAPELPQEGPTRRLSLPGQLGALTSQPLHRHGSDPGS
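Further: peak tail current of the secondary pulse compared with the same well before compound.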

Structure (SMILES)	hERG current change (%, negative = inhibition) at 10uM [%]
NS(=O)(=O)c1ccc(NC(=O)CN2CCCN(S(=O)(=O)c3ccc(F)cc3)CC2)cc1	-17.9
COc1ccc(C(CNC(=O)C(C)c2ccc3cc(OC)ccc3c2)N(C)C)cc1 (centres unmarked)	-7.44
COCCCNC(=O)CSc1nc2ccccc2c(=O)n1CCCC(=O)NCC1CCCO1 (centres unmarked)	-0.988
Cc1c2cnn(CC(=O)NCCCN3CC(C)CC(C)C3)c(=O)c2c(C)n1Cc1ccccc1Cl (centres unmarked)	-36.7
O=C(O)c1ccc(CSc2nnnn2-c2ccc(F)cc2)cc1	-9.84
CC(=O)N1CCC2(CC1)C/C(=N\NC(=S)Nc1ccc(C)cc1)c1cc(O)ccc1O2	-70.8
CN1CCN(C(=O)c2ccccc2NC(=O)CCN2C(=O)c3ccccc3C2=O)CC1	-3.71
Cc1ccc(OCC(O)CN2CCN(Cc3ccc4c(c3)OCO4)CC2)cc1C.Cl (centres unmarked)	-61.1
Cl.Cn1c(=N)n(CC(O)c2cccs2)c2ccccc21 (centres unmarked)	-39.9
Cc1cccc(C(=O)NC2CC3CCCC(C2)N3S(=O)(=O)c2ccccc2)c1 (centres unmarked)	-77.2
COc1ccc(C(=O)C2CCCN(Cc3cccc4c3OCO4)C2)cc1OC (centres unmarked)	-73.8
CC(C)CC(=O)Nc1c(C(=O)N2CCN(Cc3ccccc3)CC2)oc2ccccc12	-20.9
COc1ccc(NC(=O)C(=O)NCCN2CCN(C(=O)c3ccco3)CC2)cc1	-11.1
COc1ccccc1N1CCN(C(=O)C(C)N(c2ccccc2)S(C)(=O)=O)CC1 (centres unmarked)	5.64
COc1ccc(-n2c(-c3ccccc3[N+](=O)[O-])nc3ccccc3c2=O)cc1	-68.7
COc1ccc(S(=O)(=O)N2CCC(C(=O)NCCC(=O)NCc3ccncc3)CC2)cc1	11
COc1ccc(CCn2c(N)c(C#N)c3nc4ccccc4nc32)cc1OC	4.14
Cc1ccc(C)c(S(=O)(=O)N2CCCOC2CNC(=O)C(=O)NCCCN2CCOCC2)c1 (centres unmarked)	0.752
Cc1cccc(OCC(=O)Nc2ccccc2N2CCCCC2)c1C	-21.9
O=C(CSc1nnc2scc(-c3ccccc3)n12)Nc1nsc(-c2ccccc2)n1	-40.1
OC(c1ccccc1)(c1ccccc1)C1CCN(C(=S)NCCc2ccccc2)CC1	16.3
S=c1[nH]nc(Nc2cccc3ccccc23)s1	16.3
COc1ccc(N2CCN(c3nc(Cl)nc(Nc4ccc(F)cc4)n3)CC2)cc1	7.8
CC(=O)Nc1ccc(Br)cc1C(=O)C(=O)O	-2.93
O=c1c2ccccc2nc(Cc2ccccc2)n1-c1ccccc1	-20.9
Cc1cc(C)n(/N=C/c2ccccc2)c(=O)c1C#N	17
CCNC(=O)CN(c1ccc(C)cc1)S(=O)(=O)c1ccc(SC)cc1	-19

Structure (SMILES)	hERG current change (%, negative = inhibition) at 10uM [%]
Br.FC(F)Oc1ccc(-c2csc(NNC3=NCCCCC3)n2)cc1	-47.5
Cc1ccc(NC(=O)c2cc(NC(=O)c3ccco3)ccc2N2CCCCC2)cc1	13
CC(C)CN(CCCNC(=O)CN1C(=O)COc2ccc(S(=O)(=O)N3CCCC3)cc21)CC(C)C	-5.33
N#C/C(=C\c1ccc(Cl)cc1)c1nc2ncccc2[nH]1	-15.1
COC(=O)CSc1nc(NC(C)=O)nc(C)c1Br	9.72
Cc1c(CCC(=O)NCCCn2ccnc2)c(=O)oc2c(C)c3occ(C(C)(C)C)c3cc12	-67
CCOC(=O)C1=C(C)Nc2ccccc2N/C1=N\S(=O)(=O)c1ccc(Cl)cc1	-7.32
Cc1ccc(C(=O)c2coc3ccc(O)cc23)cc1	23.2
CCOc1ccc(N=Nc2c(C)[nH]n(-c3ccccc3)c2=O)cc1	18.6
CC1Sc2ccc(S(=O)(=O)N3CCC(C(=O)N(C)Cc4ccco4)CC3)cc2NC1=O (centres unmarked)	-24.7
Brc1ccccc1OCCCCN1CCCCC1	-39.1
CCc1ccc2nc(N3CCN(C)CC3)c(C#N)cc2c1	-54.3
CCCCN(CC)CCCNC(=O)c1cc2cc3ccc(OC)cc3nc2o1	-64.5
CC(=O)Nc1ccc(S(=O)(=O)NCCc2c[nH]c3ccc(C)cc23)cc1	26.2
COc1ccc([N+](=O)[O-])cc1NC(=O)Nc1ccccc1	10.3
O=C(N/N=C/c1ccncc1)c1cc([N+](=O)[O-])cc([N+](=O)[O-])c1O	4.15
O=C(C[n+]1cn(C(F)F)c2ccccc21)c1ccc(OC(F)F)cc1.[Br-]	-74.9
CN1CCC(NC(=O)Cc2c(F)cccc2Cl)CC1	-1.52
NS(=O)(=O)c1ccc(CCNC(=O)CNS(=O)(=O)c2cccc(Br)c2)cc1	13.2
Cn1c(=O)c2c(nc(NCc3ccc4c(c3)OCO4)n2C)n(C)c1=O	-13.1
COc1ccccc1N1CCN(C(=O)c2cc(-c3ccc(F)cc3)[nH]c2C)CC1	-64.5
Nc1c(C(=O)NCc2ccc(F)cc2)c2nc3ccccc3nc2n1CCCN1CCOCC1	0.0395
NC(=O)C1CCN(C(=O)c2ccc3c(=O)n(Cc4ccco4)c(SCC(=O)c4ccccc4)nc3c2)CC1	6.75
CC(=O)N1c2ccc(S(=O)(=O)NCC3CCC(C(=O)N4CCCCC4)CC3)cc2CC1C (centres unmarked)	12.2
Cn1c(-c2cccc([N+](=O)[O-])c2)cnc1NCc1ccc(C#N)cc1.O=C(O)C(=O)O	-75
COc1ccc(-c2oc3cccnc3c2C#CCO)cc1	9.84
